Source: PubChem BioAssay (NCI)
This is part of a sample that, as a whole, favours compounds with a hit. Of some 83,000 tested, about 20% had one in any assay.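 The test compound was applied at a single concentration to cells in 96-well plates for 48 hours, and percent growth was recorded.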 Calls of active or inactive are those of the source. How the source made its calls: active means growth percent below 10; inactive means the rest.

system: HL-60(TB) leukemia; assay: NCI-60 one-dose screen, 48 h (100 = growth as untreated, 0 = no growth, -100 = all killed); conditions: 10 µM unless noted

SMILES	growth
CC/C=C\C[C@H]1CC=C2C(=O)C=C[C@@H]2CC=CCCCC(=O)O[C@@H](CCCCC)CC=C2C(=O)C=C[C@@H]2CC=CCCCC(=O)O[C@@H](CCCCC)CC=C2C(=O)C=C[C@@H]2CC=CCCCC(=O)O[C@@H](CCCCC)CC=C2C(=O)C=C[C@@H]2CC=CCCCC(=O)O1	-15.3% [7.9 µM] (active)
Cc1c2ccccc2nc2c1ccc1cccnc12	85.8% (inactive)
CCCCCCCCCCCCCCCCCC1=NC(C)(C)CN1CCO	-62.2% (active)
O=C(O)/C=C/C(=O)NCc1ccccc1	105% (inactive)
COc1ccc(-c2nnc(SCC(=O)NC3=NN=C(c4ccccc4)CS3)o2)cc1	90.9% (inactive)
CC(N)C(Cc1ccccc1)c1ccc(Cl)cc1 (stereo not given)	66.5% (inactive)
COc1cc(/C=N/NC(=O)c2cnn3c2NC(c2ccccc2)C3)ccc1OCc1ccccc1 (stereo not given)	-0.0884% (active)
COc1ccc(-c2nn(-c3ccccc3)cc2/C=C2\SC(=S)N(CCc3ccc(O)cc3)C2=O)cc1	84% (inactive)
O=C1C2(c3ccccc3)C(c3ccccc3)=C(c3ccccc3)C1(c1ccccc1)C1CC=CC12 (stereo not given)	76.3% (inactive)
COc1ccc(C(=O)/C=C/c2ccc(C)cc2)cc1S(N)(=O)=O	56.2% (inactive)
Nc1nc(NC2CC2)cc(-c2cccc(Cl)c2Cl)n1	32.6% (inactive)
COc1ccc(-c2csc(NC(=O)CSc3nc(C)cc(=O)[nH]3)n2)cc1	106% (inactive)
C=C(C)C(=O)Nc1ccc(NC(C)C)cc1	129% (inactive)
Clc1ccc2c(NCCCN3CCN(c4nc(N5CCOCC5)nc5ccccc45)CC3)ccnc2c1	-51.5% (active)
Cn1c(=O)c(S(=O)(=O)c2ccccc2)cc2ccc3c(cnn3-c3ccc(Cl)cc3)c21	90.2% (inactive)
CCOC(=O)Oc1c(OC)cc(C(=O)c2ccc(OC)c(O)c2OC)cc1OC	-32.6% (active)
COc1cc(/C=C/C(=O)C(=Cc2ccc(F)c(F)c2)C(=O)/C=C/c2ccc(O)c(OC)c2)ccc1O	16.6% (inactive)
CSc1ccc(N2C(=N)C(=S)N(c3ccc(C)cc3)C2=O)cc1	101% (inactive)
CC(=O)c1c(C)[nH]c(-c2nc3ccc(N4CCN(C)CC4)cc3[nH]2)c1-c1ccc(N(C)C)cc1	-17.3% (active)
CCN(CC)CCCCNc1ccc(NCCCCN(CC)CC)c2c1C(=O)c1ccccc1C2=O	70% (inactive)

SMILES	growth
CCCCCc1c(C)[nH]c(/C=C2\N=C(c3ccc[nH]3)C=C2Oc2ccccc2)c1C	-49.6% [100 µM] (active)
O=C(CCCCC(=O)Nc1ccc2c(c1)/C(=C/c1ccc[nH]1)C(=O)N2)NO	107% (inactive)
O=C1c2cc3c(cc2-c2c1c1ccc(Cl)cc1c(=O)n2C[C@H](O)CO)OCO3	-14.9% (active)
COc1cccc(NC(=O)Nc2ccc(Oc3ncnc4[nH]c(C)c(C)c34)cc2)c1	88.4% (inactive)
COc1ccccc1-[n+]1cc(-c2ccc(-c3ccccc3)cc2)n2c1CCCCC2	-27.7% (active)
CNC(=O)c1cncc(Cn2nc(C)c(NC(=O)c3ccc(COc4ccc(C(F)(F)F)cc4C)cc3)c2C)c1	63.6% (inactive)
COc1ccc(-c2c(-c3ccc(OC)c(O)c3)cnc3ncnn23)cc1	106% (inactive)
COc1cc(Nc2ncc(F)c(Nc3ccc4c(n3)N(COP(=O)(O)O)C(=O)C(C)(C)O4)n2)cc(OC)c1OC	52.8% (inactive)
C=CC(=O)Nc1cc2c(Nc3ccc(F)c(Cl)c3)ncnc2cc1C#CC(C)(C)N1CCN(C)CC1	-47.6% (active)
N#CC(=C1C=CC(=NO)C=C1)c1ccccc1	4.88% (active)
NS(=O)(=O)c1ccc(NC2=C(Cl)C(=O)c3ccccc3C2=O)cc1	87.6% (inactive)
O=C(CSc1nnc(-c2ccccc2)o1)Nc1ccc(C(=O)/C=C/c2ccccc2)cc1	71% (inactive)
CSc1cccc([N+](=O)[O-])c1	91.7% (inactive)
O=C1Nc2ccccc2/C1=C/c1cccn1C(=O)c1ccc(Cl)s1	57.3% (inactive)
Cc1ncc(C(=O)Nc2ccc(CN3CCN(C)CC3)c(C(F)(F)F)c2)cc1C#Cc1cncc2ncccc12	41.7% (inactive)
CCN(CCC#N)c1ccccc1	98.1% (inactive)
CNC(=O)c1cn2c3c(c(N4CCN(C)CC4)c(F)cc3c1=O)OC[C@@H]2C	99.3% (inactive)
CCN(CC)CCCNCCCNc1cc(OC)cc2cccnc12	-3.42% (active)
O=c1c2ccccc2sc2c(N3CCCC3)nc3ccccc3c12	99.1% (inactive)
CC(C)c1[nH]nc2c(NCc3ccc(-c4ccccn4)cc3)nc(SCCN(C)C)nc12	-16.4% (active)
